# Assay outcomes from PubChem.
# An excerpt weighted towards active compounds, which were near 2.6% of everything screened.
# AmpC nodet inh: Promiscuous and Specific Inhibitors of AmpC Beta-Lactamase (assay without detergent) | P00811 | AmpC nitrocefin hydrolysis, absorbance 480 nm, no detergent | Potency, µM (titrated, usually from 28.7 µM), for inactives: at the highest dose activity change, negative = inhibition | 1.8% of 71,000 active | AID 585, 2007; further: % of control where 0% means no effect
# Target sequence (P00811 whole entry, looked up): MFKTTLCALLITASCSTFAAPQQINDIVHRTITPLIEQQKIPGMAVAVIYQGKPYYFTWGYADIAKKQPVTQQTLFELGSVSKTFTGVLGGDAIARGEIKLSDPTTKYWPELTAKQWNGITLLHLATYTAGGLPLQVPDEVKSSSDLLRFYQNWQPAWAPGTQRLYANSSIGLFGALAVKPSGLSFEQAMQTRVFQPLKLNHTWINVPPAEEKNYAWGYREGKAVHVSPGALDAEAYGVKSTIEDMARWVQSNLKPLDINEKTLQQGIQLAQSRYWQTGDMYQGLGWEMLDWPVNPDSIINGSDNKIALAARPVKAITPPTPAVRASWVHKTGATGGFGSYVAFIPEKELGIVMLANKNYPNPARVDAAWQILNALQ
#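 AmpC, 20 mM phosphate pH 7.0; 15 min cpd preinc, RT; start with nitrocefin (800 uM stock); A480 kinetic read, 20 s intervals, 4 min. No-enzyme wells = negative control.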
# AmpC inh det: Promiscuous and Specific Inhibitors of AmpC Beta-Lactamase (assay with detergent) | P00811 | purified AmpC, nitrocefin hydrolysis with detergent | Potency, µM (series often up to 28.7 µM), for the others: at the top dose activity change, negative = inhibition | 0.09% of 71,000 active; active means well fitted curve in the direction sought with a large enough effect; inconclusive means small, poorly fitted or top-dose-only effect; further: on the % scale 0 is the no-effect control and ±100 the full control effect
#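 E. coli AmpC (5.3 nM) in 20 mM phosphate pH 7.0 with 0.01% Triton X-100, preincubated 15 min RT with compound; nitrocefin (2 uL of 800 uM stock) hydrolysis followed by 480 nm absorbance every 20 s over 4 min.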
# Prx2 Sm inh: Schistosoma Mansoni Peroxiredoxins (Prx2) | S. mansoni Prx2 activity coupled to TGR/GSH (TGR is thioredoxin glutathione reductase), NADPH fluorescence loss, qHTS | Potency, µM | 0.07% of 65,000 active
#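 Activity is read as the drop in NADPH fluorescence (365/450 nm), recorded every 30 sec for 8 min after H2O2 addition. Prx2 is coupled to TGR-driven NADPH oxidation through glutathione, in phosphate buffer pH 7.4.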
# Anthrax LT inh: qHTS Assay for Anthrax Lethal Toxin Internalization | 0.67% of 70,000 active | Cells, anthrax lethal toxin internalization, FRET ratio (460/530) | Potency, µM (doses to about 40 µM), for inactives: at the top dose activity change, negative = inhibition, most hits filed as inhibitors; further: on the % scale 0 is the no-effect control and ±100 the full control effect; nearly all actives have a fitted effect of over 50% in size
# Active calls of the source: *; ? = inconclusive; nt = not tested or not shown; [ ] = dose if it differs, or a comment. Unless noted, the call rests on the fitted dose curve. Potency means the concentration at half of the fitted maximal effect.
SMILES,AmpC nodet inh,AmpC inh det,Prx2 Sm inh,Anthrax LT inh
Cn1c(=O)oc2cc(S(=O)(=O)NC(Cc3ccccc3)C(=O)N3CCCCC3)ccc21 (stereo not drawn),4µM*[single pt active],11%,>57,9%
CCOc1ccc(-c2nnc(SCC(=O)N3CCN(c4ccccc4)CC3)o2)cc1,-3%,6%,>57,1%
O=C(NCc1ccccc1)c1c[nH]c2ccc(S(=O)(=O)Nc3ccc4c(c3)OCCO4)cc2c1=O,10µM*,-2%,>57,-6%
COc1ccccc1S(=O)(=O)Cc1ccc(C(=O)N2CCCC2)o1,22%,11%,>57,6%
COCC(=O)N1CCC[C@@]2(CCN(Cc3ccc(C#N)cc3)C2)C1,-3%,1%,>57,?
COc1cc(NC(=O)c2ccc(Cl)cc2)c(OC)cc1NC(=O)CN1CCOCC1,123%,1%,>57,13µM*
O=C(Nc1ccc(Nc2ccccc2)cc1)c1ccc(Br)o1,-11%,1%,>57,13µM*
Cc1sc2ccccc2[n+]1CCC(=O)O,3%[5.75 µM],-4%[5.75 µM],>57,-14%[8 µM]
COc1ccc(NC(=O)N2CCCC3(CCN(S(=O)(=O)c4ccccc4)CC3)C2)cc1,48%,1%,>57,?
CC1CC(C)CN(CCCNC(=O)Cn2ncc3c(=O)oc4ccccc4c32)C1 (stereo not drawn),3.2µM*[single pt active],9%,>57,-6%
C=C(C)COc1ccc(-c2n[nH]c(C)c2Oc2ccccc2OC)c(O)c1,-16%,6%,>57,10µM*
C[C@@H](c1ccccc1)N1C(=O)[C@H]2[C@H]3[C@H](O)[C@H](O)C/C(=N/NC(=O)OCc4ccccc4)[C@H]3CC[C@@H]2C1=O,nt,nt,nt,-11%[1.6 µM]
COc1cc(OC)cc(OCC(O)Cn2ccnc2C)c1 (stereo not drawn),18%,10%,>57,-10%
COC(=O)c1ccc(-c2nn(C)c(=O)c3ccccc23)cc1,4µM*[single pt active],11%,>57,-15%
COc1cc(C(=O)N(CCc2ccccc2)C2CC3CCC(C2)N3C)cc(OC)c1OC (stereo not drawn),-10%,-4%,>57,-13%
COc1ccccc1-c1nccc(NCc2cnc(C)cn2)n1,6%,7%,>57,?
O=C1c2cccnc2C(=O)N1c1cccc(-c2nc3ccccc3o2)c1,44%,-1%,>57,-6%
c1ccc(C(c2ccccc2)N2CC3(CCNCC3)C2)cc1,36%,-3%,>57,10µM*
CCN1CCN(Cc2ccc(NC(=O)Nc3ccccc3)cc2)CC1,1%,3%,>57,?
Cc1ccc(N2C(=O)c3ccccc3C2O)nc1 (stereo not drawn),4µM*[single pt active],12%,>57,14%
CCCC[N+]1(C)[C@@H]2CC(OC(=O)[C@@H](CO)c3ccccc3)C[C@H]1[C@H]1O[C@H]12 (stereo partly drawn),-1%,-1%,>57,1%
CN(C)c1ccc(-c2nc(Nc3ccncc3)c3ccccc3n2)cc1,35%,9%,>57,13µM*
COc1ccc2[nH]cc(CCNc3nc(-c4cccnc4)nc4ccccc34)c2c1,-2%,0%,>57,?
O=C(NCc1ccc2c(c1)OCO2)c1ccc2c(=O)n(C3CCCC3)c(=O)[nH]c2c1,7.9µM*,-2%,>57,?
OCCN1CCN(c2ncnc3c2sc2nc(N4CCOCC4)c4c(c23)CCC4)CC1,43%,-1%,>57,10µM*
SMILES,AmpC nodet inh,AmpC inh det,Prx2 Sm inh,Anthrax LT inh
O=C(NCCN1C(=O)C2C3C=CC(C3)C2C1=O)Nc1ccccc1 (stereo not drawn),4µM*[single pt active],14%,>57,-2%
CC(C)[C@@]1(NC(=O)[C@@H]2C=C3c4cccc5[nH]cc(c45)C[C@@H]3N(C)C2)O[C@]2(O)[C@H]3CCCN3C(=O)[C@H](Cc3ccccc3)N2C1=O,75%,-1%,>57,-12%
C[C@H](Oc1ccccc1)C(=O)N[C@@H]1C(=O)N2[C@@H]1SC(C)(C)[C@@H]2C(=O)O,0.25µM*,0.63µM*,>57,12%[3.58 µM]
CCNc1ncc2nc(-c3ccc(Cl)cc3)c(=O)n(-c3ccccc3)c2n1,6%,-3%,>11,?
O=C(O)CCCC[C@@H]1SC[C@H]2NC(=O)N[C@H]12,11%,-1%,>57,?
COc1ccc(N(CC(=O)N2CCc3ccccc3C2)S(=O)(=O)c2c(C)[nH]c(=O)[nH]c2=O)cc1,4µM*[single pt active],11%,>57,14%
Cc1ccc(Cl)cc1N1CCN(C(=O)c2cc3c(=O)n(C)c4ccccc4c3n2C)CC1,4µM*[single pt active],13%,>57,-12%
Cn1c(C(=O)NCCCN2CCCCCC2)cc2c(=O)n(C)c3ccccc3c21,130%,14%,nt,4µM*
